Laboratory results published in PubChem BioAssay (NCI).
Values joined by “and” are separate entries in the source; they are usually repeats but may differ in a detail not shown here. Equal entries are not always repeated. The panel holds about 83,000 compounds, 20% with a hit somewhere; the sample as a whole holds those more often.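 Method: cells in 96-well plates; compound added at one concentration; 48 h incubation; percent growth measured; values under 10 scored active.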 Active and inactive are the calls of the source.

Columns and labels:
Experiment in all cases: NCI-60 one-dose screen, 48 h (100 = growth as untreated, 0 = no growth, -100 = all killed)
Conditions in all cases: 10 µM unless noted
[1] = system: NCI-H23 lung
[2] = system: NCI-H226 lung
[3] = system: HOP-62 NSCLC
[4] = system: NCI-H460 lung
[5] = system: HOP-92 NSCLC
[6] = system: NCI-H522 lung
[7] = system: A549/ATCC NSCLC
[8] = system: 786-0 renal
[9] = system: COLO 205 colon
[10] = system: DU-145 prostate
[11] = system: K-562 leukemia
[12] = system: MALME-3M melanoma
[13] = system: MDA-MB-231 breast
[14] = system: RXF 393 renal
[15] = system: SF-268 CNS
[16] = system: SF-295 CNS
[17] = system: SF-539 CNS
[18] = system: UACC-257 melanoma
[19] = system: NCI-H322M lung
[20] = system: M14 melanoma

SMILES	growth [1]	growth [2]	growth [3]	growth [4]	growth [5]	growth [6]	growth [7]	growth [8]	growth [9]	growth [10]	growth [11]	growth [12]	growth [13]	growth [14]	growth [15]	growth [16]	growth [17]	growth [18]	growth [19]	growth [20]
OC1CCCN(Cc2ccccc2)C1 (stereo unspecified)	103% (inactive)	106% (inactive)	107% (inactive)	107% (inactive)	106% (inactive)	101% (inactive)	85.4% (inactive)	115% (inactive)	102% (inactive)	121% (inactive)	111% (inactive)	104% (inactive)	103% (inactive)	107% (inactive)	102% (inactive)	114% (inactive)	109% (inactive)	93.9% (inactive)		
Nc1ccccc1SC(CC(=O)c1ccccc1)c1cccc([N+](=O)[O-])c1 (stereo unspecified)	87.1% (inactive) and 90.4% (inactive)		95.3% (inactive) and 95.4% (inactive)	105% (inactive) and 100% (inactive)	95.9% (inactive)	84.4% (inactive) and 73.3% (inactive)	95.1% (inactive) and 78.7% (inactive)	113% (inactive) and 91.8% (inactive)	102% (inactive) and 109% (inactive)	113% (inactive) and 85.5% (inactive)	61% (inactive) and 7.1% (active)	123% (inactive) and 86.7% (inactive)	86.4% (inactive) and 99.6% (inactive)	104% (inactive) and 94.7% (inactive)	101% (inactive) and 83.9% (inactive)	83.1% (inactive) and 92.3% (inactive)	99.6% (inactive) and 105% (inactive)	95% (inactive) and 87.7% (inactive)	113% (inactive) and 96.1% (inactive)	114% (inactive) and 89.9% (inactive)
O=C(N=C1C(=O)C2(CCCCC2)C2(N=C(c3ccccc3)OC2=O)C12CCCCC2)c1ccccc1 (stereo unspecified)	66.9% (inactive)	70.2% (inactive)	96.8% (inactive)	69.5% (inactive)	41.7% (inactive)	37.9% (inactive)	5.7% (active)	77.7% (inactive)	94% (inactive)	79% (inactive)	54.4% (inactive)	77.6% (inactive)	74.4% (inactive)	69.5% (inactive)	77.8% (inactive)	77.3% (inactive)	82.3% (inactive)	67.7% (inactive)		
N#Cc1c[nH]n2ccnc12	99.3% (inactive)	96% (inactive)		119% (inactive)	99.5% (inactive)	87.8% (inactive)	86.7% (inactive)	97.3% (inactive)	109% (inactive)	111% (inactive)	106% (inactive)	106% (inactive)	111% (inactive)	113% (inactive)	107% (inactive)	99.8% (inactive)	104% (inactive)	97.7% (inactive)		94.9% (inactive)
COc1cc(C2c3cc4c(cc3C(OC(=O)C[n+]3ccccc3)C3COC(=O)C23)OCO4)cc(OC)c1OC (stereo unspecified)	20.8% (inactive)	22.5% (inactive)	19.3% (inactive)	4.91% (active)	71.5% (inactive)	-23.4% (active)	7.1% (active)	25.8% (inactive)	-56.3% (active)	-40.1% (active)	6.79% (active)	59% (inactive)	-2.88% (active)	41.1% (inactive)	8.83% (active)	1.14% (active)	-9.3% (active)	55.1% (inactive)		7.72% (active)
Cc1cccc(Cl)c1N	99.6% (inactive)	118% (inactive)	104% (inactive)	107% (inactive)	94.1% (inactive)	105% (inactive)	96.4% (inactive)	113% (inactive)	119% (inactive)	109% (inactive)	107% (inactive)	111% (inactive)	114% (inactive)	126% (inactive)	105% (inactive)	102% (inactive)	111% (inactive)	95.5% (inactive)		105% (inactive)
